We go through 19 compounds from PubChem BioAssay (Tox21).

Assay [1] addresses Aryl hydrocarbon receptor (Homo sapiens) (UniProt P35869). In words: qHTS assay to identify small molecule that activate the aryl hydrocarbon receptor (AhR) signaling pathway (AID 743085).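 For activation: HG2L7.5c1 human HepG2 liver cells with stably integrated DRE-driven firefly reporter; series mostly up to about 70 µM.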 Note: nearly all actives have a fitted effect of over 15% in size. Note: potency is the fitted concentration of half-maximal effect. The procedure, abridged:
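AhR agonist activity is inferred from enhanced light output of a DRE-controlled firefly luciferase reporter in HepG2 cells, measured with ONE-Glo following 24 h treatment at 37C.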

Assay [2] is described as follows: qHTS assay to identify small molecule that activate the aryl hydrocarbon receptor (AhR) signaling pathway - cell viability counter screen (AID 743086). Note: series mostly up to about 70 µM; nearly all actives have a fitted effect of over 45% in size. The procedure, abridged: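 Cytotoxicity counter screen: CellTiter-Fluor signal (30 min, 37 C) in 4000 HepG2 cells/well carrying the DRE-luciferase reporter, following 24 h compound exposure at 37 C.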
For assay [3], the target named is Peroxisome proliferator-activated receptor gamma (Homo sapiens) (UniProt P37231). In words: qHTS assay to identify small molecule antagonists of the peroxisome proliferator-activated receptor gamma (PPARg) signaling pathway (AID 743191; calls by dose curve; note: series mostly up to about 63 µM; nearly all actives have a fitted effect of over 30% in size). The method in brief: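 Beta-lactamase reporter under UAS control in HEK293H PPARg-bla cells; compound treatment 17 h at 37C. Read-out: fluorescence intensity after 1 h room-temperature incubation with LiveBLAzer B/G FRET substrate.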
(In general: In qHTS, concentration-response curves come from the screen itself.)

A short description of assay [4]: qHTS assay to identify small molecule antagonists of the peroxisome proliferator-activated receptor gamma (PPARg) signaling pathway - cell viability counter screen (AID 743194). Note: nearly all actives have a fitted effect of over 55% in size. The procedure, abridged: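 Viability was measured as CellTiter-Glo luminescence in GeneBLAzer PPARg UAS-bla HEK293H cells. These cells had been exposed 17 h at 37 C to compounds together with rosiglitazone at 50 nM final, with the beta-lactamase readout taken in the same wells.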

A short description of assay [5]: qHTS assay for small molecule agonists of the antioxidant response element (ARE) signaling pathway (AID 743202; active = well fitted activation curve with a large enough effect in the signal ratio in the repeat runs, not every such curve was filed as active; the % refers to the signal ratio; note: potency is the fitted concentration of half-maximal effect). The procedure, abridged: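 Beta-lactamase reporter activity, read as fluorescence intensity, reflects ARE/Nrf2 pathway induction in HepG2 cells after 16 h compound exposure at 37 C; substrate loading was 2 h at room temperature.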
Assay [6] can be described thus: qHTS assay for small molecule agonists of the antioxidant response element (ARE) signaling pathway - cell viability counter screen (AID 743203; calls by dose curve; note: nearly all actives have a fitted effect of over 55% in size). The procedure, abridged: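 Parallel cytotoxicity read-out for the ARE-bla screen: HepG2 reporter cells, 16 hrs with compounds, then CellTiter-Glo luminescence.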
Assay [7] is described as follows: qHTS assay for small molecule activators of the heat shock response signaling pathway - cell viability counter screen (AID 743209). Note: nearly all actives have a fitted effect of over 50% in size. The method in brief:
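To flag cytotoxic compounds, HSE-bla HeLa cells plated at 1500 cells/well were dosed for 5 h at 37 C, followed by the reporter FRET read and then CellTiter-Glo, with luminescence recorded 30 min after reagent addition.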

The nature of assay [8]: qHTS assay for small molecule activators of the heat shock response signaling pathway (AID 743210; active = well fitted activation curve with a large enough effect in the signal ratio in the repeat runs, with a control signal flat, not every such curve was filed as active; the % refers to the signal ratio;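 note: HeLa cells with beta-lactamase reporter driven by heat shock elements; series mostly up to about 63 µM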). The procedure, abridged:
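Fluorescence from a cleaved B/G FRET substrate (2.5 h, room temp) reports HSE-driven beta-lactamase in HeLa cells treated 5 h at 37 C with DMSO-dissolved compounds.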

Assay [9] in a line: qHTS assay to identify small molecule agonists of the peroxisome proliferator-activated receptor delta (PPARd) signaling pathway - cell viability counter screen (AID 743211). Note: nearly all actives have a fitted effect of over 55% in size. The method in brief:
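qHTS cell viability: PPARd-bla HEK293H; 17 h cpd, 37C; CellTiter-Glo, luminescence at 30 min RT.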

For assay [10], the target named is Peroxisome proliferator-activated receptor gamma (Homo sapiens) (UniProt P37231). In words: qHTS assay to identify small molecule agonists of the peroxisome proliferator-activated receptor gamma (PPARg) signaling pathway (AID 743094; active = well fitted activation curve with a large enough effect in the signal ratio in the repeat runs, not every such curve was filed as active; the % refers to the signal ratio). The method in brief:
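Fluorescence-based beta-lactamase readout in HEK293H PPARg UAS-bla cells after 17 h compound exposure (37C) and 1 h B/G FRET substrate incubation at room temperature.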

Records with an inconclusive call do not appear. Unmarked numbers belong to inactive results. Calls of active or inactive are those of the source. Unless noted, calls come from the whole dose curve; as a rule, active = well fitted curve in the direction sought with a large enough effect in the repeat runs; inconclusive = weak or mixed curves; inactive = no such curve, though single readings can be large; an effect the other way counts as inactive or inconclusive.
% is set by controls: 0 for no effect and ±100 for the full control effect.

Sequence of Peroxisome proliferator-activated receptor gamma (Homo sapiens) (P37231 whole entry, looked up): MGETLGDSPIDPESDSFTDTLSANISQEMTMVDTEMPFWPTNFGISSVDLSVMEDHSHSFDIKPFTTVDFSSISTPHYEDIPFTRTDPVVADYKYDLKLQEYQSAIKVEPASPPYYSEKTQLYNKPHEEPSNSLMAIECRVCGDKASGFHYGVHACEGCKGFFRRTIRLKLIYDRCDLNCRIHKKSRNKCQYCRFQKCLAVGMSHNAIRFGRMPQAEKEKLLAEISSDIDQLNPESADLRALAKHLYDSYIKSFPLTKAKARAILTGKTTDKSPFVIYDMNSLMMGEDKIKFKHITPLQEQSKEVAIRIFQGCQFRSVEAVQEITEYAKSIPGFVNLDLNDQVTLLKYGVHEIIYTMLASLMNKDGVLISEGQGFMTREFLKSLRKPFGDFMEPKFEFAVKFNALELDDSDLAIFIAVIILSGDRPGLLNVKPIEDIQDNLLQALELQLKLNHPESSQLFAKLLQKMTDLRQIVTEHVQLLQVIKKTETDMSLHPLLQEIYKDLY
Sequence of Aryl hydrocarbon receptor (Homo sapiens) (P35869 whole entry, looked up): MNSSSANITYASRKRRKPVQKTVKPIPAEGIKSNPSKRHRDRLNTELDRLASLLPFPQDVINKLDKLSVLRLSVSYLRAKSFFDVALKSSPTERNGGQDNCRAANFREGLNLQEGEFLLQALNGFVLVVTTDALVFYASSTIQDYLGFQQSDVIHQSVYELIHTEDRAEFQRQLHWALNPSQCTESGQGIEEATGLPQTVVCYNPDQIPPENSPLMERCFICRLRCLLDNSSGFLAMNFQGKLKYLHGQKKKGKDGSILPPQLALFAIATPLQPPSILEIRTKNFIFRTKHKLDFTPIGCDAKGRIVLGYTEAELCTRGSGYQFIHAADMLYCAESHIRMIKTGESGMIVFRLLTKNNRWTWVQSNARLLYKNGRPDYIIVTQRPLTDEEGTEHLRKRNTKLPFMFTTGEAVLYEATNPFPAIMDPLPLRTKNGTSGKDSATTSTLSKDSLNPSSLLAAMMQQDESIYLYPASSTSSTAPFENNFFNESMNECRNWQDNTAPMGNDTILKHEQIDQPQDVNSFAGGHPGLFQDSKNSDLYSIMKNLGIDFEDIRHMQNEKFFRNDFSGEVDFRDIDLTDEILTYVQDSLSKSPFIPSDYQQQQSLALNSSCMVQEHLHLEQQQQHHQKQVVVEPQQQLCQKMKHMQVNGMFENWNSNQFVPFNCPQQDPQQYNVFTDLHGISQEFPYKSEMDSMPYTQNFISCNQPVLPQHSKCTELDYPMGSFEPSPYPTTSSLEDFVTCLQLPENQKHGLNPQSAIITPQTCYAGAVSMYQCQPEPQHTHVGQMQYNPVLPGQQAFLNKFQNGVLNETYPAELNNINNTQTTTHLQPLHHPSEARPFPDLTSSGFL

Take `CCCCCCCCCCCCCCBr`: the Potency result in [1], in assay [5] and in assay [7] was “inactive” each time. For the same compound, the call in assay [2], in assay [3], in assay [4], in assay [6], in assay [8] and in assay [9] was inactive.

Take `COc1cc(OC)cc(OC)c1`: the Potency entry in assay [1], in assay [5] and in [7] was “inactive” in each case. For the same compound, the call in assay [2], in assay [3], in assay [4], in assay [8] and in assay [9] was inactive.

`CCCCCCCCCCCCCCCC/C=C/C1CC(=O)OC1=O` (centres undefined): the Potency result in assay [1], in assay [5] and in assay [7] was “inactive” each time. For the same compound, the call in [2], in [10], in [4], in [8] and in [9] was inactive.

`CCCCCCC(=O)c1ccccc1`: the Potency entry in assay [1], in [5] and in assay [7] was “inactive” each time. Also, the compound was called inactive in assay [2], in assay [3], in assay [4], in assay [6], in [8] and in assay [9].

With `C=CC(=O)CC`, the Potency entry in assay [1], in assay [5] and in assay [7] was “inactive” in each case. The compound was classed as inactive in assay [2], in assay [3], in assay [4], in [6], in [8] and in [9].

In the case of `Cc1ccc2ccccc2n1`, the Potency entry in [1], in [5] and in [7] was “inactive” throughout. In addition, the compound was classed as inactive in assay [2], in assay [3], in assay [4], in assay [6] and in assay [9].

`O=C(CCBr)N1CCN(C(=O)CCBr)CC1`: the Potency entry in assay [1] and in assay [7] was “inactive” in each case. Besides, the outcome in [2], in assay [3], in [4], in [6], in [8] and in assay [9] was inactive. In assay [5], the Potency was 13.3 µM (active).

With `COc1cnc(NS(=O)(=O)c2ccc(N)cc2)nc1`, the Potency result in assay [1] and in assay [5] was “inactive” throughout. The outcome in assay [2], in assay [10], in assay [4], in assay [6], in assay [8] and in [9] was inactive.

As for `CCCC(C)C(O)CC` (centres undefined), the Potency result in assay [1] and in [5] was “inactive” each time. Moreover, the call in assay [2], in [10], in [4], in assay [6] and in assay [9] was inactive.

In the case of `CCCCOCCCC`, the Potency entry in assay [1], in assay [5] and in [7] was “inactive” throughout. For the same compound, the compound was classed as inactive in [2], in assay [10], in [4], in assay [8] and in assay [9].

Regarding `N=C(N)N`, the Potency entry in [1], in [5] and in [7] was “inactive” in each case. For the same compound, the call in assay [2], in [10], in assay [4], in assay [6], in assay [8] and in assay [9] was inactive.

On to `C/C(=N\O)c1ccc(OCC(=O)N2CCCCC2)cc1`, for which the Potency in [1] was 5.96 µM (active). For the same compound, the outcome in assay [2], in assay [10], in assay [4], in assay [6], in [8] and in [9] was inactive. Further, in [7], the Potency entry was “inactive”.

Consider `NS(=O)(=O)c1cc2c(cc1C(F)(F)F)NCNS2(=O)=O`, for which the Potency entry in assay [1] and in assay [7] was “inactive” throughout. Also, the call in assay [2], in [10], in [4], in assay [6], in [8] and in assay [9] was inactive.

On to `c1cc2ccc3ccc4ccc5cccc6c(c1)c2c3c4c56`, for which the activation in assay [1] is 0.485% [at 3.79 µM]. Moreover, the viability change, negative = cytotoxic in assay [2] is 13.2% [at 3.79 µM]; in [6] it was 6.8% [at 3.74 µM]. For the same compound, the activity change, negative = cytotoxicity in [4] is 27.2% [at 2.7 µM]; in assay [7], 1.58% [at 2.7 µM]; in assay [9], -28.1% [at 2.7 µM].

As to `CCCC(=O)C(CC)Sc1ccoc1C` (centres undefined), the call in assay [2], in assay [10], in [3], in assay [4], in assay [6] and in assay [8] was inactive. The result in [9] was inactive. Besides, the Potency entry in assay [5] and in assay [7] was “inactive” each time.

With `Cc1cc(C)c(C)c(C)c1`, the Potency result in assay [1], in assay [5] and in assay [7] was “inactive” throughout. Besides, the result in assay [2], in assay [4], in assay [6] and in assay [9] was inactive.

With `Cc1ccc(N)nc1`, the Potency entry in assay [1] and in assay [5] was “inactive” throughout. In addition, the compound was classed as inactive in assay [2], in assay [3], in assay [6], in assay [8] and in assay [9].

As to `O=C(O)P(=O)(O)O`, the Potency result in assay [1], in assay [5] and in [7] was “inactive” each time. Moreover, the call in assay [2], in assay [4], in [6], in assay [8] and in assay [9] was inactive.

Regarding `COC(=O)c1c(C)cc(O)c(C)c1O`, the compound was called inactive in [2], in assay [10], in assay [3], in assay [4], in assay [6] and in assay [8]. In addition, the compound was called inactive in [9]. Moreover, the Potency entry in assay [5] and in [7] was “inactive” throughout.
